mHTT CaM bind: mutant huntingtin-calmodulin interaction inhibitors – biochemical, AlphaScreen, primary screen | P42858 | AlphaScreen His-mHTT/GST-CaM binding, luminescence | inhibition, % at 15 µM | 190,000 compounds, 3.6% hits;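 note: 0% = both proteins with DMSO and 100% = one protein alone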
Pf apPOL block: Pf-apPOL inhibitors, biochemical, fluorescence. Plasmodium falciparum apicoplast DNA polymerase (apPOL). inhibition, % at 10 µM. 210,000 compounds, 0.25% hits. Recombinant Pf-apPOL, molecular beacon fluorescence, 1.5 h
* hit, by the source's call; i = inactive; nt = no result shown; ! = a repeat was not active. The entries come from a sample that favours hits as a whole. Cut-off read from the data, not from the text of the source: active = inhibition above about 50%; inactive = the rest.

SMILES	mHTT CaM bind	Pf apPOL block
O=C(Nc1nc2ccccc2n1CCN1CCCCC1)c1ccccc1	34	-3
COc1cc(/C=C2\N=C(c3ccccc3)N(c3ccccc3)C2=O)cc(OC)c1OC	27	-4
CCC(=O)N1CCc2sc(C(=O)N3CCN(c4cccc(Cl)c4)CC3)cc2C1	17	2
Oc1ccccc1C1N=c2c(c3ccccc3c3ccccc23)=N1	-8	-9
COCC(=O)N1CCc2c(c(C(=O)NCc3ccccc3)nn2C)C1	19	2
Cc1cc(C)nc(SCC(=O)NCc2ccco2)n1	-6	1
CCCN1C(=O)c2cccnc2Sc2cc(C(=O)NC3CCCC3)ccc21	8	2
COc1ccc(N2CCN(c3ncc4c(n3)CCN(Cc3ccccc3OC)C4)CC2)cc1	53*	-5
COc1ccc(S(=O)(=O)NCCC2CCN(C(=O)c3ccccc3)CC2)cc1Cl	23	0
O=C1S/C(=C\c2ccc(O)cc2)C(=O)N1c1ccc(O)cc1	55*	-4
COc1ccccc1N1CCN(S(=O)(=O)c2ccc3[nH]c4c(c3c2)CCCC4)CC1	50*	-5
Cc1cc(F)c(F)c(C(=O)N2CCCCCC2)c1Cl	-3	11
CCc1ccccc1Nc1nc(-c2ccccn2)cs1	99*	-2
Cc1nn(Cc2ccc(Cl)cc2)c(C)c1NC(=O)c1noc2c1CCCC2	96*	-2
Cc1cccc(-n2cc(C3CCN(C(=O)C4CCCC4)CC3)cn2)c1	-10	-3
COCC(C)NS(=O)(=O)c1ccccc1[N+](=O)[O-] (stereo unspecified)	-3	-7
O=C(Oc1ccc2c(c1)OC(=Cc1ccccc1Br)C2=O)c1ccco1	50*	-4
Oc1ccc(C=Nc2ccc(Nc3ccccc3)cc2)cc1	100*	-3
COc1ccc(C2=NC3(CCCCC3)N(CC(=O)Nc3ccc(Cl)cc3)C2=O)cc1	-6	-9
CN1C(=CC=Cc2cc[n+](CCO)c3ccccc23)Sc2ccccc21	95*	78*
Cc1ccc(Nc2nc(N3CCOCC3)nc(=O)[nH]2)cc1C	-4	0
Cc1ccc(N(C(=O)c2ccccc2)C2C=CS(=O)(=O)C2)cc1 (stereo unspecified)	-4	-3
Cc1ccccc1C(=O)N1CCCN(C2CCN(Cc3ccc(F)cc3)C2=O)CC1 (stereo unspecified)	57*	0
COc1cccc(OCc2cc(C3Nc4ccccc4C(=O)N3Cc3ccco3)ccc2OC)c1 (stereo unspecified)	28	-8
Cc1ccc(NC(=O)N2CCn3cccc3C2Cc2ccccc2)cc1 (stereo unspecified)	10	-4
SMILES	mHTT CaM bind	Pf apPOL block
CC1(C)CC(=O)C2=C(C1)N=C1c3ccccc3C(=O)C1C2c1ccc(O)c(O)c1 (stereo unspecified)	48	12
CC1=Nc2ccccc2C1=Cc1sc(=O)n(-c2ccccc2)c1O	26	4
CC1=Nc2c(ccc3ccccc23)C1(C)C	12	-18
CCSc1ccccc1C(=O)Nc1nnc(C2CCCCC2)o1	37	-18
O=C1CC(c2ccc(Cl)cc2)CC2=C1C(c1cccc([N+](=O)[O-])c1)Nc1ccccc1N2 (stereo unspecified)	62*	-4
Fc1ccc(C2Nc3ccc(F)cc3C3C=CCC32)cc1 (stereo unspecified)	94*	-1
O=C1NN(c2ccccc2)C(=O)/C1=C/c1cccc(Br)c1	54*	-3
Cn1nc(-c2nc(-c3ccccc3F)no2)c2c1CCN(C(=O)Cc1cccs1)C2	14	0
Cc1ccc(NC(=O)c2cc3ccccc3oc2=O)c(Br)c1	5	-3
CCOc1cccc2c1OC(c1ccc(OC)c(OC)c1OC)N1N=C(c3ccc(C)o3)CC21 (stereo unspecified)	61*	-15
COc1ccc(C(=O)Nc2nnc(C3CC(=O)N(c4ccc(Cl)cc4)C3)o2)cc1OC (stereo unspecified)	76*	-3
Cn1ccc2c(N(Cc3ccccc3)Cc3ccccc3)cc3c(c21)C1CCC3O1 (stereo unspecified)	43	4
O=C(NCc1cccc(Cl)c1)C1CCCN(c2ccc(N3CCOCC3)nn2)C1 (stereo unspecified)	-2	-4
CC(CCC(=O)N=Nc1c(O)[nH]c2ccc(Br)cc12)C1CCC2C3C(O)CC4CC(O)CCC4(C)C3CCC12C (stereo unspecified)	63*	-5
O=C(Nc1c2c(nn1-c1ccc(F)cc1)CSC2)c1ccc(Br)o1	58*	-11
Cc1ccc(C(=O)CC(=O)c2ccccc2O)cc1	45	-1
COc1cc2c(cc1OC)/C(=C/c1cc(OC)c(OC)c(OC)c1)C(=O)N2	50	nt
CSc1ccc(NC(=O)N2CCc3c(c(-c4nc(C)no4)nn3C)C2)cc1	36	-2
O=C(/C=C/c1ccccc1)NC(NC1CCCCC1)C(Cl)(Cl)Cl (stereo unspecified)	-4	112*
CCCc1cc(=O)[nH]c2nnc(SCc3ccccc3F)n12	2	5
CCC1=NN(C(=O)c2cccc([N+](=O)[O-])c2)C(O)(c2ccc(Cl)cc2)C1 (stereo unspecified)	77*	-2
COc1ccc(C(=O)Nc2ccc(N3CCCC3)cc2)cc1OC	7	-9
CSc1cccc(NC(=O)N2CCC(N3CCN(Cc4ccc(C)cc4)C3=O)CC2)c1	13	1
CCN1c2cc(C)ccc2-n2cccc2C12CCN(C(=O)c1ccc(OC)cc1)CC2	94*	-3
Cc1ccc(C2Oc3ccccc3C3=C2C(c2cccs2)n2ncnc2N3)cc1 (stereo unspecified)	38	-4
SMILES	mHTT CaM bind	Pf apPOL block
Cc1ccc(Cc2c(C)nc(C)nc2N2CCN(C(=O)NC(C)C)CC2)cc1	0	4
COc1ccc(S(=O)(=O)NCc2ccc3c(c2)OCO3)cc1OC	4	-3
Cc1cc(-c2ccc(/C=C/[N+](=O)[O-])o2)c([N+](=O)[O-])cc1C	65*	3
CC1=NOC(=O)/C1=C/c1ccc(OCc2ccccc2F)c(Cl)c1	2	-9
O=C(CC1CCN(C(=O)c2ccccc2Cl)CC1)NCc1ccccc1F	-7	0
CC(C)(C)N=C1Nc2ccccc2NC12CCCN(C(=O)c1ccncc1)C2 (stereo unspecified)	18	16
Cc1ccc(CNC(=O)c2c[nH]n3c(=O)c(Cc4ccc(Cl)cc4)c(C)nc23)cc1	96*	-4
CCOc1cccc2nnc(NC(=O)c3ccc(C(F)(F)F)cc3)n12	9	2
Cc1ccc(NC(=O)CC2Nc3cc(C)c(C)cc3NC2=O)c(Br)c1 (stereo unspecified)	64*!	-6
CC(C)(C)C(=O)Nc1nnc(C2CC(=O)N(c3ccccc3)C2)o1 (stereo unspecified)	4	-1
COc1cccc(NS(=O)(=O)c2cccc3cccnc23)c1	0	-3
Nc1c(N)c(N)c(N)c(N)c1N	64*	nt
O=C(Nc1c2c(nn1-c1cccc(Cl)c1)CSC2)c1ccc(Br)o1	10	-4
C=CCn1c(=N)n(CC(=O)c2ccc(-c3ccccc3)cc2)c2ccccc21	52*	-2
O=C1C(Nc2ccc(Cl)cc2)=C(n2nnc3ccccc32)C(=O)c2ccccc21	18	-3
COc1ccc(C)cc1NCc1ccccc1C	81*	9
O=C(Nc1cc(F)ccc1F)N1CCC(N2CCN(Cc3ccccc3)C2=O)CC1	2	-6
CCc1ccc(C(=O)N2CCC(n3c(-c4ccco4)nc4cccnc43)C2)cc1 (stereo unspecified)	76*	0
CC1(C)CC(=O)C2=C(C1)Nc1nc(-c3ccccc3)nn1C2c1ccc(Br)cc1 (stereo unspecified)	35	-3

Bioassay records: PubChem BioAssay, University of Kansas High Throughput Screening Laboratory
